# Several values for one entry are separate records, joined by “and”; a condition that tells them apart may be missing. Identical values can stand only once. Activity calls are given as the source filed them.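 How the source made its calls, unless noted: active means compounds lowering colon cancer cell viability after pretreatment blocking the GSK3B kinase; inactive means the rest.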
# How the values were obtained:
# [1] = liver-stage malaria parasite growth inhibition, primary screen, cell-based, HepG2, luciferase luminescence, HepG2 viability (AID 624349; in the data active means parasite load remaining mostly below about 12%, no sharp cut-off; inactive means mostly above about 10%;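 further: 100% = mean of DMSO negative control wells on the same plate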); details: P. berghei liver stage in HepG2, luciferase luminescence, concentration not given here; parasite load remaining: stronger effect = lower value; viability: measured here: HepG2 viability without parasites
# [2] = stimulators of nuclear beta-catenin in C2C12, primary screen, imaging, WNT3A-conditioned medium, mouse C2C12, NPC library (AID 1117326; in the data active means nuclear beta-catenin stimulation mostly above about 4.2%, no sharp cut-off; inactive means mostly below about 10%); details: stronger effect = higher value
# [3] = stimulators of insulin release from INS-1E, primary screen, cell-based, 5 mM glucose, NPC library (AID 1117329;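 active means compound raises insulin release from rat beta cells at 5 mM glucose, no numeric limit stated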); details: rat INS-1E insulin secretion, at 10 µM, stronger effect = higher value
# [4] = growth inhibition of GSK3B-pretreated HCT116 cells – cell-based, CellTiter-Glo, 0.2 to 20 µM (AID 1117336); details: HCT116 viability after GSK3B inhibitor, at 20 µM, stronger effect = higher value
# [5] = inhibition of endothelial tube formation, primary screen, imaging, VEGF stimulated, CD31 staining, tube area, NPC library (AID 1117340;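 active means compound that reduces growth-factor-driven endothelial tube area in a mixed cell culture, no cutoff stated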); details: VEGF-stimulated ADSC/ECFC co-culture, at 10 µM, stronger effect = higher value
# [6] = glucagon-like peptide 1 release enhancers, primary assay, NCI-H716 cell line, NPC library (AID 1117341;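 active means compound raises GLP1 secretion from the human gut endocrine cells, with no numeric limit stated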); details: NCI-H716 cells, at 10 µM, stronger effect = higher value
# [7] = HCT116 colon cancer cell growth inhibition, primary screen, CellTiter-Glo luminescence, NPC library (AID 1117342;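 active means compounds that lower survival of HCT116 colon cancer cells in the luminescence readout, no numeric limit stated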); details: at 20 µM (top of the series)
# [8] = CellTiter-Glo luminescent readout of SW480 viability loss, NPC library primary (AID 1117343;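 active means compounds that lower viability of the colon cancer cells in the luminescence readout, with no numeric limit stated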); details: CellTiter-Glo luminescence; at 20 µM (top of the series)
# [9] = decreased DLD-1 cellular survival, CellTiter-Glo luminescent readout, NPC compound collection, primary HTS (AID 1117346;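 active means compounds that lower survival of DLD-1 colon cancer cells in the luminescence readout, no cutoff given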); details: DLD-1 viability, CellTiter-Glo luminescence; at 20 µM (top of the series)
# [10] = molecular target: 6-phosphogluconate dehydrogenase, decarboxylating (Homo sapiens) (UniProt P52209); test: 6PGD enzyme inhibitors, primary screen, biochemical, human, recombinant enzyme, NADPH absorbance (AID 1159550;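 active means at least 20% inhibition of 6-phosphogluconate dehydrogenase activity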); details: recombinant 6PGD, NADPH absorbance 341 nm; at 10 µM; stronger effect = higher value
# Sequence of 6-phosphogluconate dehydrogenase, decarboxylating (Homo sapiens) (P52209 whole entry, looked up): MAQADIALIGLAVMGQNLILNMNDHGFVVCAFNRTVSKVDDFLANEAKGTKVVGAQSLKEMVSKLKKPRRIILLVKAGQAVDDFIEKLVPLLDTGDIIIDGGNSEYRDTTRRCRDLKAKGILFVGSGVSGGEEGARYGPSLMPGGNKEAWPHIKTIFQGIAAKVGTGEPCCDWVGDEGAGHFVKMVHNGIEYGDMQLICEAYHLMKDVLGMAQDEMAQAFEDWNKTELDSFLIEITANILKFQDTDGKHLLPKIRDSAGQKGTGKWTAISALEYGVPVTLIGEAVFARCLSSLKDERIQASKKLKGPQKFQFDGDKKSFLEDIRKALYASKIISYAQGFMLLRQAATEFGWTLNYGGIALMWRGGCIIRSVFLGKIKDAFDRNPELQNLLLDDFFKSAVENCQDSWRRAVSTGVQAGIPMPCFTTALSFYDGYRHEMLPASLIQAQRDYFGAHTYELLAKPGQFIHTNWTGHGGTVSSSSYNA
# [11] = differential killing of epithelial or mesenchymal cells, primary screen, imaging, PC-3E GFP, TEM4-18 mCherry, co-culture (AID 1345086;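 active means compounds killing one labelled cell type while sparing the other, by normalised counts and ratio limits, not self-fluorescent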;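 on all read-outs here: cells exposed to compound for 72 h before imaging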;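 on red/green cell ratio (normalised): normalised mesenchymal count divided by normalised epithelial count so high means epithelial killing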); details: imaging cell counts, at 1 µM; for red/green cell ratio (normalised): actives lie on both sides
# [12] = test system: Aerobactin synthetase IucA (Klebsiella pneumoniae hvKP1); test: Biochemical IucA enzyme inhibition primary screen of the Spectrum library (AID 1346200; call rule not given here;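 further: 100% = wells without compound and 0% = wells lacking enzyme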); details: malachite green pyrophosphate, A620, at 8 µM, stronger effect = lower value
# [13] = sensitizers of A549 cells to miR-34 induction, primary screen, imaging, A549 dox-inducible miR-34, nuclei and caspase counts (AID 1347080;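 active means compounds whose cell count with miR-34 switched on is under 0.7 times the count with it off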); details: A549 miR-34 inducible, Hoechst nuclei count, 48 h
# [14] = survival rescue of mitochondrial mutant cells in low glucose, primary screen, MELAS cybrids, Rieske KO mouse fibroblasts, CellTiter-Glo (AID 1508586;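 active means mean z-score across replicates of 1.96 or higher in either the MELAS or the Rieske mutant cell line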;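 further: z relative to plate mean and SD of compound and empty wells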)
# [15] = molecular target: NAD(+) hydrolase SARM1 (Homo sapiens) (UniProt Q6SZW1); test: SARM1 TIR NADase inhibitors, cell lysate, NAD-Glo luminescence (AID 1508614;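 active means compound whose remaining NAD level is above about 45 nM, limit read from the data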); details: SAM-TIR HEK293T lysate NADase, at 1 µM, stronger effect = higher value
# Sequence of NAD(+) hydrolase SARM1 (Homo sapiens) (Q6SZW1 whole entry, looked up, the tested form may be a part): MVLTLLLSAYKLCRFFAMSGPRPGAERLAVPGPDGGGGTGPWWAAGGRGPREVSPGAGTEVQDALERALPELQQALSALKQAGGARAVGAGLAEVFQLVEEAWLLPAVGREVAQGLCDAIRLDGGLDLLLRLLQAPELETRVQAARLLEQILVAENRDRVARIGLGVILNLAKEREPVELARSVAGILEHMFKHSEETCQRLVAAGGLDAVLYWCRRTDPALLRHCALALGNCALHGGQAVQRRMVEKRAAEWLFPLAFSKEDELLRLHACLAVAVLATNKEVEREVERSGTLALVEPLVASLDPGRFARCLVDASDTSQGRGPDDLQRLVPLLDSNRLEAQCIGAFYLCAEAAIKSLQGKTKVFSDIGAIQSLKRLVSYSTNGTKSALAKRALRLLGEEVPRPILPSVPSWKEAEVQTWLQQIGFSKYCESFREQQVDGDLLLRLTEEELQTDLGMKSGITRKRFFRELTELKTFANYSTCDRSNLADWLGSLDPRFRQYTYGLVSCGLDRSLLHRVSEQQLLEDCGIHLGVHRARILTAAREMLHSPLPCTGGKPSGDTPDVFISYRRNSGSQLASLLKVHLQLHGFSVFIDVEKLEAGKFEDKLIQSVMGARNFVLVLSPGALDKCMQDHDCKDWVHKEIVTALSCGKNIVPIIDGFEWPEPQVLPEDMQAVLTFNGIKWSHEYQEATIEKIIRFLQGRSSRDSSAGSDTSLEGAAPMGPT
# [16] = molecular target: Mitogen-activated protein kinase 7 (Homo sapiens) (UniProt Q13164); test: ERK5 transactivation activators in reporter cells, primary screen, cell-based, HTS (AID 1508626;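 active means luciferase signal above three times the same-plate solvent-only control wells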;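 further: luciferase driven by Gal4-ERK5 fusion binding five Gal4 sites before minimal TATA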); details: HeLa Gal4-ERK5 transactivation, 18 h, at 5 µM, stronger effect = higher value
# Sequence of Mitogen-activated protein kinase 7 (Homo sapiens) (Q13164 whole entry, looked up, the tested form may be a part): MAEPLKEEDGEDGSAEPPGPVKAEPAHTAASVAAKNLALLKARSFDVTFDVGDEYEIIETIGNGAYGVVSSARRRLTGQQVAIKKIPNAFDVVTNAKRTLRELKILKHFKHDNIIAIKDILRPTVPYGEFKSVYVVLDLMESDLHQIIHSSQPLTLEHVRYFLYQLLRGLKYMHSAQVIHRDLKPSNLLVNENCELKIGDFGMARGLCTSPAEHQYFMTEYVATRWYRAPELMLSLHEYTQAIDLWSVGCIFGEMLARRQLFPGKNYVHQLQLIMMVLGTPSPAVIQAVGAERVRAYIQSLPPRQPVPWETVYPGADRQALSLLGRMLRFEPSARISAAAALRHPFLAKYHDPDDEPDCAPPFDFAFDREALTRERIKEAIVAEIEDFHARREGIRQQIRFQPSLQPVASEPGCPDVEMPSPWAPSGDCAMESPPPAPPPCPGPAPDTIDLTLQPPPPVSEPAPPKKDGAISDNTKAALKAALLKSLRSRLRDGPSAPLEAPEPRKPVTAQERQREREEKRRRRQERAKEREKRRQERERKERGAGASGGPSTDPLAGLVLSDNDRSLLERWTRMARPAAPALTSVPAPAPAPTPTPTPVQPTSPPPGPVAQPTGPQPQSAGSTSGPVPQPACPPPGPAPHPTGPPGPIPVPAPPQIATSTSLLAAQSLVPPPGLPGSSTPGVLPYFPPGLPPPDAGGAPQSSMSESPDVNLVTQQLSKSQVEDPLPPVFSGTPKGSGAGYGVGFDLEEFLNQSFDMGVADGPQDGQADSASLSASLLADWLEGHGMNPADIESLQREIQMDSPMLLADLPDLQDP
# [17] = viability rescue of complex I mutant cybrids, primary screen, cell-based, galactose medium, ATP luminescence (AID 1645843;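 active means z-score of at least 1.8 in each of two replicates, scored against plate mean and spread of sample wells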;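 further: positive z means more ATP and so rescue of galactose-driven cybrid death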); details: complex I mutant cybrid cells, 72 h, stronger effect = higher value
# [18] = test system: Aerobactin synthetase IucA (Klebsiella pneumoniae, hypervirulent); test: IucA enzyme inhibition, biochemical, LOPAC library, absorbance readout (AID 1346212; call rule not given here;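 further: 100% = no compound wells and 0% = no enzyme wells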); details: IucA enzyme assay, absorbance (OD) readout; stronger effect = lower value;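 tested at 8 µM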
# [19] = measured here: epithelial PC-3E GFP cell survival
# [20] = measured here: mesenchymal TEM4-18 mCherry cell survival
# [21] = measured here: relative caspase fold change +Dox/-Dox
# [22] = measured here: total cells with miR-34 induction, stronger effect = lower value
# [23] = measured here: total cells without miR-34 induction
# [24] = MELAS cybrid survival, CellTiter-Glo 48 h, stronger effect = higher value
# [25] = Rieske KO mouse fibroblast survival, CellTiter-Glo 72 h
# [26] = counts scaled to control wells, 1 = unselective
smiles,measurement,setting,value
Cc1cc(O)ccc1Cl,parasite load remaining,[1],125% (inactive) and 54.1% (inactive)
same,viability,[1],73.3% and 86.2%
same,nuclear beta-catenin stimulation,[2]; at 10 µM,0.9% (inactive)
same,nuclear beta-catenin stimulation,"[2]; stimulation, at 2 µM",1.9%
same,insulin secretion stimulation,[3],0.3% (inactive)
same,viability decrease,[4],-17% (inactive)
same,tube area decrease,[5],1.5% (inactive)
same,GLP1 secretion stimulation,[6],0.3% (inactive)
same,inhibition of viability,[7],3.83% (inactive)
same,viability decrease (inhibition),[8],26.8% (inactive)
same,viability decrease (inhibition),[9],-3.4% (inactive)
same,inhibition,[10],3.62% (inactive)
same,red/green cell ratio (normalised),[11],1.21 (inactive)
same,normalised cell number,[11]; [19],1.13
same,normalised cell number,[11]; [20],1.36
same,activity remaining,[12],115% (inactive)
same,fold change,[13]; stronger effect = lower value,0.943 (inactive) and 0.921 (inactive)
same,fold change,[13]; [21],0.551 and 0.785
same,cell count,[13]; [22],8310 and 10900
same,cell count,[13]; [23],8820 and 11800
same,z-score,[14]; [24],-0.196 (inactive)
same,z-score,[14]; [25],-0.163
same,remaining NAD,[15],10 nM (inactive)
same,luciferase signal,[16],32 AU (inactive)
CN1CCN(C(=O)O[C@H]2c3nccnc3C(=O)N2c2ccc(Cl)cn2)CC1,parasite load remaining,[1],62.4% (inactive)
same,viability,[1],93.7%
same,nuclear beta-catenin stimulation,[2]; at 10 µM,-0.9% (inactive)
same,nuclear beta-catenin stimulation,"[2]; stimulation, at 2 µM",-0.8%
same,insulin secretion stimulation,[3],2.3% (inactive)
same,viability decrease,[4],2.2% (inactive)
same,tube area decrease,[5],-7.8% (inactive)
same,GLP1 secretion stimulation,[6],-0.8% (inactive)
same,inhibition of viability,[7],-1.1% (inactive)
same,viability decrease (inhibition),[8],5.5% (inactive)
same,viability decrease (inhibition),[9],-2.6% (inactive)
same,red/green cell ratio (normalised),[11],0.85 (inactive)
same,normalised cell number,[11]; [19],1.07
same,normalised cell number,[11]; [20],0.91
same,activity remaining,[12],110% (inactive)
same,fold change,[13]; stronger effect = lower value,0.943 (inactive) and 0.981 (inactive)
same,fold change,[13]; [21],1.01 and 4.25
same,cell count,[13]; [22],9050 and 10100
same,cell count,[13]; [23],9590 and 10300
same,remaining NAD,[15],10 nM (inactive)
same,luciferase signal,[16],40 AU (inactive)
same,z-score,[17],0.52 (inactive)
c1ccc(N2CCNCC2)cc1,nuclear beta-catenin stimulation,[2]; at 10 µM,0.1% (inactive)
same,nuclear beta-catenin stimulation,"[2]; stimulation, at 2 µM",-0.6%
same,insulin secretion stimulation,[3],3.1% (inactive)
same,viability decrease,[4],3.7% (inactive)
same,tube area decrease,[5],-2.6% (inactive)
same,GLP1 secretion stimulation,[6],-0.5% (inactive)
same,inhibition of viability,[7],10.5% (inactive)
same,viability decrease (inhibition),[8],0.3% (inactive)
same,viability decrease (inhibition),[9],-5.9% (inactive)
same,red/green cell ratio (normalised),[11],1.17 (inactive)
same,normalised cell number,[11]; [19],0.95
same,normalised cell number,[11]; [20],1.12
CCC(COC(=O)c1cc(OC)c(OC)c(OC)c1)(c1ccccc1)N(C)C (stereo unspecified),parasite load remaining,[1],36% (inactive)
same,viability,[1],62.6%
same,nuclear beta-catenin stimulation,[2]; at 10 µM,5.9% (inactive)
same,nuclear beta-catenin stimulation,"[2]; stimulation, at 2 µM",1.2%
same,insulin secretion stimulation,[3],2.2% (inactive)
same,viability decrease,[4],49% (inactive)
same,tube area decrease,[5],19.3% (inactive)
same,GLP1 secretion stimulation,[6],5.8% (inactive)
same,inhibition of viability,[7],64.3% (active)
same,viability decrease (inhibition),[8],22.7% (inactive)
same,viability decrease (inhibition),[9],20.6% (inactive)
same,red/green cell ratio (normalised),[11],1 (inactive)
same,normalised cell number,[11]; [19],1.04
same,normalised cell number,[11]; [20],1.04
same,activity remaining,[12],102% (inactive)
same,fold change,[13]; stronger effect = lower value,0.96 (inactive) and 0.993 (inactive)
same,fold change,[13]; [21],0.946 and 0.715
same,cell count,[13]; [22],9130 and 7380
same,cell count,[13]; [23],9520 and 7430
same,z-score,[14]; [24],-0.0948 (inactive) and -0.436 (inactive)
same,z-score,[14]; [25],-0.0807 and -0.229
same,remaining NAD,[15],10 nM (inactive)
same,luciferase signal,[16],28 AU (inactive)
same,z-score,[17],-1.25 (inactive)
NC(=O)OCCCc1ccccc1,parasite load remaining,[1],136% (inactive)
same,viability,[1],89.7%
same,nuclear beta-catenin stimulation,[2]; at 10 µM,0.8% (inactive)
same,nuclear beta-catenin stimulation,"[2]; stimulation, at 2 µM",0.3%
same,insulin secretion stimulation,[3],-2.9% (inactive)
same,viability decrease,[4],-9.45% (inactive)
same,tube area decrease,[5],18% (inactive)
same,GLP1 secretion stimulation,[6],0.9% (inactive)
same,inhibition of viability,[7],4.5% (inactive)
same,viability decrease (inhibition),[8],-4.9% (inactive)
same,viability decrease (inhibition),[9],-16.8% (inactive)
same,fold change,[13]; stronger effect = lower value,0.887 (inactive)
same,fold change,[13]; [21],1.34
same,cell count,[13]; [22],9650
same,cell count,[13]; [23],10900
same,z-score,[14]; [24],-0.606 (inactive)
same,z-score,[14]; [25],-0.33
same,z-score,[17],0.64 (inactive)
CC1Sc2c(C(=O)O)c(=O)c3cc(F)c(N4CCNCC4)cc3n21 (stereo unspecified),nuclear beta-catenin stimulation,[2]; at 10 µM,-0.2% (inactive)
same,nuclear beta-catenin stimulation,"[2]; stimulation, at 2 µM",2.5%
same,insulin secretion stimulation,[3],1.4% (inactive)
same,viability decrease,[4],43.4% (inactive)
same,tube area decrease,[5],-8.5% (inactive)
same,GLP1 secretion stimulation,[6],2.3% (inactive)
same,inhibition of viability,[7],50.6% (active)
same,viability decrease (inhibition),[8],40.9% (inactive)
same,viability decrease (inhibition),[9],40.8% (inactive)
same,red/green cell ratio (normalised),[11]; [26],1.16 (inactive)
same,normalised cell number,[11]; [19],1
same,normalised cell number,[11]; [20],1.16
NN=C(N)N,nuclear beta-catenin stimulation,[2]; at 10 µM,0.8% (inactive)
same,nuclear beta-catenin stimulation,"[2]; stimulation, at 2 µM",6.5%
same,insulin secretion stimulation,[3],1.9% (inactive)
same,viability decrease,[4],-34.7% (inactive)
same,tube area decrease,[5],-0.5% (inactive)
same,GLP1 secretion stimulation,[6],-3.5% (inactive)
same,inhibition of viability,[7],0.63% (inactive)
same,viability decrease (inhibition),[8],20.2% (inactive)
same,viability decrease (inhibition),[9],-6% (inactive)
same,red/green cell ratio (normalised),[11]; [26],0.96 (inactive) and 0.91 (inactive)
same,normalised cell number,[11]; [19],1.02 and 1.25
same,normalised cell number,[11]; [20],0.98 and 1.14
same,activity remaining,[12],107% (inactive)
same,remaining activity,[18],111% (inactive) and 119% (inactive)
same,cell count,[13]; [23],10500 and 9550 and 9270
same,remaining NAD,[15],10 nM (inactive)
same,z-score,[17],0.575 (inactive) and 0.155 (inactive) and 0.34 (inactive)
CN1C(=O)COc2c(C(=O)NC3CN4CCC3CC4)cc(Cl)cc21 (stereo unspecified),parasite load remaining,[1],118% (inactive)
same,viability,[1],75.1%
same,nuclear beta-catenin stimulation,[2]; at 10 µM,3.8% (inactive)
same,nuclear beta-catenin stimulation,"[2]; stimulation, at 2 µM",3.8%
same,insulin secretion stimulation,[3],1.3% (inactive)
same,viability decrease,[4],-9.5% (inactive)
same,tube area decrease,[5],-0.8% (inactive)
same,GLP1 secretion stimulation,[6],0% (inactive)
same,inhibition of viability,[7],5.23% (inactive)
same,viability decrease (inhibition),[8],18.3% (inactive)
same,viability decrease (inhibition),[9],-7.8% (inactive)
same,fold change,[13]; stronger effect = lower value,0.858 (inactive)
same,fold change,[13]; [21],1.27
same,cell count,[13]; [22],8690
same,cell count,[13]; [23],10100
same,z-score,[17],0.255 (inactive)
CC[C@]1(O)CC[C@H]2[C@@H]3CCC4=CCCC[C@@H]4[C@H]3CC[C@@]21C,parasite load remaining,[1],95.1% (inactive)
same,viability,[1],75.2%
same,nuclear beta-catenin stimulation,[2]; at 10 µM,8.1% (inactive)
same,nuclear beta-catenin stimulation,"[2]; stimulation, at 2 µM",0.5%
same,insulin secretion stimulation,[3],1.8% (inactive)
same,viability decrease,[4],70.7% (active)
same,tube area decrease,[5],66.4% (active)
same,GLP1 secretion stimulation,[6],2.3% (inactive)
same,inhibition of viability,[7],64.1% (active)
same,viability decrease (inhibition),[8],97.8% (active)
same,viability decrease (inhibition),[9],73% (active)
